The values that follow come from PubChem BioAssay (NCI).

The panel holds about 83,000 compounds, 20% with a hit somewhere; the sample as a whole holds those more often.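 Cells were grown in 96-well plates and exposed to the test compound at a single concentration for 48 hours; results are reported as percent growth, with values below 10 considered active.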 A number with no mark means an inactive call. Calls of active or inactive are those of the source.

Among the test systems are SK-MEL-2 melanoma; EKVX NSCLC; SN12C renal; UO-31 renal; TK-10 renal; ACHN renal; CAKI-1 renal; A498 renal; CCRF-CEM leukemia; MOLT-4 leukemia.
What all share (test): NCI-60 one-dose screen, 48 h (100 = growth as untreated, 0 = no growth, -100 = all killed)
Settings in all cases: 10 µM unless noted

For `O=C(NNc1ccc(-c2ccccc2)nn1)c1ccc(F)cc1`, the growth with SK-MEL-2 melanoma is 108%; in the experiment with EKVX NSCLC it was 78.4%; in the experiment on SN12C renal, 95.1%; with UO-31 renal it was 80.8%; in the experiment on TK-10 renal it was 82.9%; in the experiment with ACHN renal it was 90.9%. Besides, the growth was 61.8% in the experiment on CAKI-1 renal, 67.6% with A498 renal, 108% with CCRF-CEM leukemia and 96.2% with MOLT-4 leukemia.

`O=C(O)c1cc([N+](=O)[O-])ccc1Br`: the growth with SK-MEL-2 melanoma was 107%; with EKVX NSCLC, 98.5%; with SN12C renal, 101%; in the experiment with UO-31 renal, 86.3%; in the experiment with TK-10 renal, 95.5%; in the experiment on ACHN renal, 94.2%. The growth in the experiment on CAKI-1 renal is 97.6%; in the experiment on A498 renal, 106%; in the experiment with CCRF-CEM leukemia, 105%; with MOLT-4 leukemia it was 99.8%.

Take `COc1ccc(C2=C(c3cn(C)c4ccccc34)C(=O)OC2)cc1OC`: the growth with SK-MEL-2 melanoma was 33.6%; in the experiment on EKVX NSCLC, 53%; with SN12C renal, 36.9%; in the experiment on UO-31 renal it was 25%; with TK-10 renal, 61.4%; in the experiment with ACHN renal it was 34%. Further, the growth was 25.6% in the experiment with CAKI-1 renal, -10.9% (active) with A498 renal, 31.2% in the experiment on CCRF-CEM leukemia and 32.4% with MOLT-4 leukemia.

In the case of `COc1cc2c(cc1OC(C)=O)C(=O)CCCC2`, the growth in the experiment with SK-MEL-2 melanoma was 99.3%; with EKVX NSCLC, 104%; in the experiment with SN12C renal, 112%; in the experiment on UO-31 renal, 88.4%; with TK-10 renal, 118%; with ACHN renal, 92.5%. The growth was 73.8% in the experiment on CAKI-1 renal, 68.3% in the experiment on A498 renal, 102% in the experiment with CCRF-CEM leukemia and 115% in the experiment on MOLT-4 leukemia.

In the case of `CCn1cc(-c2[nH]c(=S)ncc2-c2ccc(Cl)cc2)c(-c2ccc(Br)cc2)n1`, the growth with SK-MEL-2 melanoma is 72%; with EKVX NSCLC, 85.7%; with SN12C renal it was 85.1%; with UO-31 renal it was 89.4%; in the experiment with TK-10 renal, 109%; with ACHN renal, 91.1%. In addition, the growth is 98.5% in the experiment with CAKI-1 renal, 106% in the experiment with A498 renal and 97.2% with MOLT-4 leukemia.

In the case of `Cc1cnc([C@]23CC[C@@H](C)[C@H](C)[C@H]2C2=CC[C@@H]4[C@@]5(C)Cc6c([nH]c7ccccc67)C(C)(C)[C@@H]5CC[C@@]4(C)[C@]2(C)CC3)o1`, the growth with SK-MEL-2 melanoma is 77.4% [100 µM]; in the experiment on EKVX NSCLC, 74% [100 µM]; in the experiment with SN12C renal, 36.7% [100 µM]; in the experiment on UO-31 renal, 39% [100 µM]; with TK-10 renal, 64.2% [100 µM]; with ACHN renal it was 42.7% [100 µM]. Further, the growth with CAKI-1 renal is 49.7% [100 µM]; with A498 renal, 91.9% [100 µM]; in the experiment with CCRF-CEM leukemia it was 64% [100 µM]; in the experiment on MOLT-4 leukemia, 50.5% [100 µM].

In the case of `CC1Cc2c(ncnc2-n2cnc3ccccc32)N(C)c2ccccc21` (centres undefined), the growth in the experiment with SK-MEL-2 melanoma was -6.66% (active); in the experiment with EKVX NSCLC, 48.6%; with SN12C renal it was 35.5%; with UO-31 renal, 46.4%; in the experiment with TK-10 renal, 50%; in the experiment with ACHN renal, 55.7%. The figures for the growth in the experiment on CAKI-1 renal, in the experiment with A498 renal and in the experiment on MOLT-4 leukemia were 33.6%, -2.09% (active) and 23.2%, respectively.

Consider `CNC(=O)c1cc(Oc2ccc3nc(NC(=O)c4ccc5ncccc5c4)sc3c2)ccn1`, for which the growth with SK-MEL-2 melanoma was 86.2%; in the experiment on EKVX NSCLC, 87.5%; in the experiment with SN12C renal it was 92.6%; with UO-31 renal it was 77%; with TK-10 renal it was 90.5%; in the experiment with ACHN renal, 102%. The values for the growth with CAKI-1 renal, in the experiment with A498 renal and with MOLT-4 leukemia were 89.9%, 88.3% and 94.2%, respectively.

Turning to `C[n+]1c(-c2ccccc2)c2cc(N)ccc2c2ccccc21`, the growth is 19.6% in the experiment with SK-MEL-2 melanoma; 26.6% with EKVX NSCLC; 4.79% (active) with SN12C renal; 89.9% with UO-31 renal; 90.4% in the experiment with TK-10 renal; 95.7% in the experiment with ACHN renal. Moreover, the growth was 110% in the experiment on CAKI-1 renal, 126% in the experiment on A498 renal, 50.9% with CCRF-CEM leukemia and 33.5% in the experiment with MOLT-4 leukemia.

On to `C=C(C)[C@@H]1CC[C@]2(COC(=O)c3ccccc3C(=O)O)CC[C@]3(C)[C@H](CC[C@@H]4[C@@]5(C)CC[C@H](OC(=O)c6ccccc6C(=O)O)C(C)(C)[C@@H]5CC[C@]43C)[C@@H]12`, for which the growth in the experiment on SK-MEL-2 melanoma was 23.8% [100 µM]; in the experiment on EKVX NSCLC, 39.5% [100 µM]; in the experiment with SN12C renal, 27.8% [100 µM]; in the experiment on UO-31 renal, 27.7% [100 µM]; with TK-10 renal it was 21.8% [100 µM]; with ACHN renal, -55.6% [100 µM] (active). In addition, the growth is 10.7% [100 µM] with CAKI-1 renal, -0.192% [100 µM] (active) in the experiment on A498 renal and 39.9% [100 µM] with MOLT-4 leukemia.

As to `COc1ccc(-c2cc(-c3ccccc3)nc(NCCNc3ccnc4cc(Cl)ccc34)n2)cc1`, the growth with SK-MEL-2 melanoma was -77.3% (active); with EKVX NSCLC, -88.1% (active); with SN12C renal, -92.9% (active); in the experiment on UO-31 renal it was -91.9% (active); in the experiment with TK-10 renal, -81.7% (active); in the experiment with ACHN renal, -94.2% (active). Moreover, the growth is -86.5% (active) in the experiment on CAKI-1 renal, 5.73% (active) with A498 renal, -30.7% (active) in the experiment on CCRF-CEM leukemia and -44.4% (active) in the experiment with MOLT-4 leukemia.

Consider `O=C(OCc1ccc2c(Cl)cc(Cl)c(O)c2n1)N1CCNCC1`, for which the growth in the experiment on SK-MEL-2 melanoma is 59.1%; in the experiment with EKVX NSCLC, 33.1%; in the experiment on SN12C renal, 32%; with UO-31 renal, 15.3%; in the experiment on TK-10 renal it was 52.1%; with ACHN renal, 14%. The values for the growth in the experiment on CAKI-1 renal, with A498 renal and with MOLT-4 leukemia were 27%, 24.3% and 33.5%, respectively.

`CC(C)OC(=O)Nc1cc(F)ccc1F`: the growth was 112% in the experiment with SK-MEL-2 melanoma; 98.8% in the experiment on EKVX NSCLC; 99.5% in the experiment on SN12C renal; 89.7% in the experiment on UO-31 renal; 97.7% with TK-10 renal; 100% in the experiment on ACHN renal. For the same compound, the growth in the experiment with CAKI-1 renal was 96.5%; with A498 renal it was 96.9%; in the experiment on MOLT-4 leukemia it was 101%.

For `CCCc1cc2cc(-n3nc(C)c4c3CC(C)(C)CC4=O)cc(NC3CCSCC3)c2c(=O)[nH]1`, the growth with SK-MEL-2 melanoma was 71.6%; in the experiment on EKVX NSCLC, 76.4%; in the experiment with SN12C renal it was 39.8%; in the experiment with UO-31 renal it was 61%; in the experiment on TK-10 renal, 43.4%; with ACHN renal, 38.5%. Further, the growth is 68.8% in the experiment on CAKI-1 renal, 71.4% in the experiment with A498 renal, 100% in the experiment with CCRF-CEM leukemia and 49.8% with MOLT-4 leukemia.
